Data: PubChem BioAssay (NCI)
Compounds without any hit were thinned out: in the full panel of roughly 83,000, 20% have a hit.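 How to read the values: 0–100, growth inhibition (40 = 60% inhibited); 0, no net growth; -100 to 0, cell death (-40 = 40% of starting cells died; -100 = all dead).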 A number with no mark means an inactive call. Activity calls are given as the source filed them. How the source made its calls: active means growth percent below 10; inactive means the rest.

Test system: MDA-MB-468 breast
Test: NCI-60 one-dose screen, 48 h (100 = growth as untreated, 0 = no growth, -100 = all killed)
Conditions: 10 µM unless noted

Compound | growth
C=C(C)[C@@H]1CC[C@]2(CN)CC[C@]3(C)[C@H](CC[C@@H]4[C@@](C)(CCCN)[C@H](C(=C)C)CC[C@]43C)[C@@H]12 | 84.7%
O=S(=O)(/N=c1/n(-c2ccccc2)nc2n1CCN2C1=NCCN1)c1ccc(-c2ccccc2)cc1 | 94.3%
Cc1n(Cc2ccc3ccccc3c2)c2ccccc2[n+]1Cc1ccc2ccccc2c1 | -60.8% (active)
CCOC(=O)CC1CSC(Nc2ccccc2)=N1 (stereo not given) | 106%
CCn1cc(C2NC(=O)c3cc(F)ccc3N2)c2cccc(Cl)c21 (stereo not given) | 7.04% (active)
CCOC(=O)C1=C(c2ccccc2)N=c2s/c(=C/c3ccc(Br)cc3)c(=O)n2C1c1ccc(O)cc1 (stereo not given) | 83.7%
O=C(O)c1cn(C2CC2)c2cc(N3CCN(Cc4nnc(Nc5ccccc5)o4)CC3)c(F)cc2c1=O | 114%
O=[N+]([O-])c1ccc(Oc2cc(Cl)c(Cl)cc2Cl)c(C(F)(F)F)c1 | 100%
CCCCCc1ccc(S(=O)(=O)Nc2cc(-c3csc(NC(=O)CN4CCN(C)CC4)n3)ccc2N2CCN(C)CC2)cc1 | 51.7%
CC(=O)Nc1ccc(S(=O)(=O)N2C(=O)CCC2C(=O)Nc2ccccc2)cc1 (stereo not given) | 40.3%
O=C(O)c1ccccc1C(=O)Nc1ccc(Cl)cc1 | 120%
CN1CCN(Cc2ccc(NC(=O)c3cncc(C#Cc4cnc5ccc(OCC(C)(C)O)nn45)c3)cc2C(F)(F)F)CC1 | -40.2% (active)
CC(=O)[C@H]1CC[C@H]2[C@@H]3CC[C@@H]4CC=C(C=O)C[C@]4(C)[C@H]3CC[C@]12C | 99.4%
O=C1Nc2ccccc2/C1=C/c1cn(C[C@@H](O)Cn2c3ccccc3c(=O)c3ccccc32)c2ccccc12 | 79.6%
Cc1c(N(C)CS(=O)(=O)O)c(=O)n(-c2ccccc2)n1C | 106%
C=C=COc1cccc(/C(N)=N/C(N)=N/c2nc3ccccc3s2)c1 | 102%
COc1ccccc1S(=O)(=O)Nc1ccc2c3c(cc(-c4cnn(C5CC5)c4)nc13)C(=O)N2C | 50.9%
O=C(/C=C/C=C/c1csc(Br)n1)NO | 99.7%
CCSCC1CC(O)(c2ccccc2)CC(c2ccc(F)cc2)O1 (stereo not given) | 8.89% (active)
CCCC(C)OCC(=O)O (stereo not given) | 92.1%

Compound | growth
NNC(=O)/C(=C\c1ccc([N+](=O)[O-])cc1)CC(=O)c1ccc(Cl)c(Cl)c1 | 89.2%
CC[C@@H](C)/C=C(C)/C=C/C(=O)c1c(O)c(-c2ccc(O)cc2)cn(OC2CC(=O)CCC(C)OC(=O)CC2O)c1=O (stereo not given in full) | -29.9% (active)
C[C@H]1[C@H]2[C@H]3CC[C@@H]4[C@@]5(C)C/C(=C/c6ccco6)C(=O)C(C)(C)[C@@H]5CC[C@@]4(C)[C@]3(C)CC[C@]23CO[C@]1(C)[C@@H](C(=O)/C=C\c1ccco1)C3 | 76.3%
C=C(C)[C@@H]1CC[C@]2(CO)CC[C@]3(C)[C@H](CC[C@@H]4[C@@]5(C)CC[C@H](NCO)C(C)(C)[C@@H]5CC[C@]43C)[C@@H]12 | -74.8% (active)
CCNc1nc(-c2ccc(Cl)c(OC)c2)c(-c2ccnc(NCCCNS(=O)(=O)c3ccc(Cl)cc3)n2)s1 | 63.3%
N#Cc1c(-c2ccccc2)cc(-c2ccccc2)n(CCC(=O)O)c1=O | 26.6%
O=[N+]([O-])c1cccc(CN(Cc2cccc([N+](=O)[O-])c2O)c2ccccc2)c1O | 108%
COc1cc(C2C3=C(COC3=O)Nc3cc4c(cc32)OCO4)cc2c1OCO2 (stereo not given) | -10.3% (active)
Nc1ncnc2c1c(C(F)(F)F)cn2[C@@H]1O[C@H](CO)[C@@H](O)[C@H]1O | -41.1% (active)
CC(C)CNCC(O)COc1ccc(C(C)(C)c2ccc(OCC(O)CNCC(C)C)cc2)cc1 (stereo not given) | 62.5%
CC(=O)CC[C@H]1C(=O)N[C@@H](C(C)C)C(=O)N[C@@H](Cc2cc(O)cc(F)c2)C(=O)N2CCC[C@H](N2)C(=O)O[C@H](/C(C)=C/C=C/C(=O)OC(C)(C)C)C/C=C/C=C/[C@H](O)[C@H](C)[C@H]1O | 15.1%
O=C(CC(CC(=O)c1ccccc1)c1ccccn1)c1ccccc1 | 102%
CN1CCN(Cc2ccc(NC(=O)c3cncc(C#Cc4cncc5ncccc45)c3)cc2C(F)(F)F)CC1 | 43.5%
CCN(CC)CCCC(C)NCCCNc1cccc2cccnc12 (stereo not given) | 90%
Cc1ccc(CNc2ccc3nc(CCC4CCCCC4)[nH]c3c2)cc1 | -13.2% (active)
Clc1ccc(Cc2nnc3sc(-c4cccnc4)nn23)cc1 | 94.2%
CC(=O)Nc1ccc(Cl)cc1Cl | 90.1%
COc1cccc(-c2nc3cc(NC(=O)c4ccc(Cl)c(C#N)c4)ccc3o2)c1 | -60.3% (active)
NC(=O)c1c(NC(=O)c2cccc(C(F)(F)F)c2F)sc2c1CCC(=O)C2 | -1.45% (active)
CC/C=C/[C@@H]1C=C[C@@H]2CCC[C@H]2[C@@H]1CC[C@H](O)[C@H](C)N | -76.6% (active)
